Assay outcomes deposited in PubChem by several laboratories.
An excerpt weighted towards active compounds, which were near 5.7% of everything screened.
FAS-TE inh: FAS thioesterase domain inhibitors, primary screen, biochemical, fluorescence intensity, uHTS; recombinant FAS-TE, OMFH fluorogenic substrate, fluorescence endpoint; AID 602261, 2012; inhibition, % at 15 µM; 360,000 tested, 0.67% active; Fatty acid synthase (Homo sapiens), P49327;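 active means compounds whose normalised, plate-corrected inhibition of enzyme fluorescence in the single-dose primary screen is 50% or more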;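 further: 0% = DMSO with enzyme and 100% = substrate without enzyme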
NR3A LBD binder: binders of NR3A ligand-binding domain, primary screen, biophysical, differential scanning fluorimetry, uHTS; Glutamate receptor ionotropic, NMDA 3A (GRIN3A) ligand-binding domain; NR3A LBD differential scanning fluorimetry, Tm shift; 0% = protein alone, 100% = glycine-bound protein; Tm shift relative to glycine control, % at 25 µM; 340,000 tested, 2.5% active; AID 1259313, 2017;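 active means melting temperature shift of at least 10% of the positive control shift, at one fixed dose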
rCAG binder: binders of r(CAG) RNA repeats, primary screen, biochemical, fluorescence; r(CAG) RNA repeat, TO-PRO-1 dye displacement fluorescence; inhibition, % at 3 µM; 370,000 tested, 1.3% active; AID 651821, 2012;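 active means inhibition above the plate cutoff, the mean of all test compounds on that plate plus 3 SD, cut at about 35% in these data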;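 further: 0% = DMSO alone and 100% = 100 µM mitoxantrone as full dye displacement; higher means more dye released from RNA so lower well fluorescence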
MPTP inh: mitochondrial permeability transition pore inhibitors, primary screen, biochemical, isolated mouse mitochondria, absorbance | Ca2+ swelling absorbance, 30 min | inhibition, % at 10 µM | 360,000 tested, 1.4% active | AID 602449, 2012;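 active means inhibition of 50% or more, scaled per plate between neutral and stimulator controls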;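 further: 0% = DMSO wells given calcium and 100% = 1 mM EGTA wells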
Myeloid diff MLP: induction of myeloid progenitor differentiation, primary screen, cell-based, flow cytometry, MLPCN library. ER-HoxA9 myeloid progenitors, lysozyme-GFP differentiation. calls only at 10 µM. 360,000 tested, 1% active. AID 624256, 2012;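 active means normalized GFP-positive differentiation at or above the plate's own cutoff, the solvent-only control mean plus 3 SD; inconclusive means no clear call, values can overlap the other calls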;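 further: cells exposed to compound for four days before flow analysis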
MPTP counter: fluorescence retest of MPTP screen hits in isolated mitochondria, single concentration | shares compounds with MPTP inh | membrane potential, Rhodamine 123 fluorescence | inhibition, % at 10 µM | 5,000 tested, 78% active | AID 624504, 2012; in the data active means inhibition above about 22%;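 further: 0% = DMSO vehicle and 100% = positive control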
MPTP abs DR: mitochondrial permeability transition pore inhibitors, dose response, biochemical, absorbance, uHTS hits; 780 tested, 58% active; shares compounds with MPTP inh; isolated mitochondria swelling; AID 651561, 2012; IC50, µM; in the data active means IC50 below about 20 µM
MPTP counter DR: fluorescent counter-screen in isolated mitochondria, dose response, counter-screen for MPTP inhibitor project, biochemical, fluorescence, uHTS hits. shares compounds with MPTP inh. isolated mitochondria counterscreen, fluorescence read-out. IC50, µM. 780 tested, 49% active; in the data active means IC50 below about 80 µM
Starred values were filed as active, the others as inactive; i = inactive; u = inconclusive; x = no result shown; + = active, no number.

SMILES | FAS-TE inh | NR3A LBD binder | rCAG binder | MPTP inh | Myeloid diff MLP | MPTP counter | others
Cc1cc(C)nc(/N=C(\N)Nc2ccc(C(C)C)cc2)n1 | -12.3 | 0.5 | 14.4 | 52.8* | i | 55.8*
Cc1cccc(-c2noc(CNC(=O)Nc3ccc(F)cc3)n2)c1 | 5.7 | -3.0 | 5.4 | 58.8* | i | 71.2*
Cc1ccccc1NC(=O)[C@H]1CC(=O)O[C@@H]1c1ccccc1 | x | x | 2.1 | x | x | x
O=C(/C=C/c1cc(Br)ccc1O)c1ccco1 | -1.6 | -1.2 | 7.9 | 41.1 | x | x
CCOc1ccc(S(=O)(=O)N(C)c2ccc(OCC(=O)Nc3nc4ccccc4s3)cc2)cc1 | 36.0 | -0.3 | 1.3 | 95.7* | i | 79.9*
Cc1ccc(NC(=O)c2cc([N+](=O)[O-])ccc2N2CCOCC2)cc1S(=O)(=O)N(C)C | 37.7 | -0.1 | 2.2 | 2.7 | i | x
CCOc1ccc(OCc2cccc(C(=O)Nc3ccc(CN4CCCCC4)cc3)c2)cc1 | 5.2 | -2.2 | 1.5 | 87.4* | x | -11.9 | MPTP abs DR=2.37*;MPTP counter DR=43*
CC(C)C(=O)Nc1ccc(Sc2ccc(F)cc2)cc1 | 14.9 | -9.2 | 1.8 | 51.7* | i | 36.7*
O=[N+]([O-])c1cccc(-c2nc(-c3cccs3)c(-c3cccs3)[nH]2)c1 | 33.5 | 6.3 | 10.6 | 103.8* | i | 53.1*
CC1(c2ccc3ccccc3c2)NC(=O)N(CC(=O)N2CCN(Cc3ccc(C#N)cc3)CC2)C1=O (centres undefined) | 34.6 | 0.2 | x | 57.4* | i | 64.5*
O=[N+]([O-])c1ccc(N/N=C/c2sc(N3CCOCC3)nc2-c2ccccc2)c(S(=O)(=O)Nc2ccc(Cl)cc2)c1 | 25.3 | 21.2* | 11.1 | 86.5* | + | 76.0*
N/C(=N\N=C/c1ccc(Br)cc1)N/N=C\c1ccc(Br)cc1 | -28.5 | 28.4* | 7.7 | 58.7* | i | -6.2 | MPTP abs DR=i;MPTP counter DR=37.4*
O=C(NNc1c([N+](=O)[O-])cc(C(F)(F)F)cc1[N+](=O)[O-])c1ccco1 | -1.3 | 0.8 | 14.5 | 46.3 | i | x
CCOC(=O)C(=C1Nc2ccccc2N1)n1c(-c2cccnc2)nc2ccccc21 | -13.1 | x | 6.6 | -0.2 | i | x
CN(c1ccccc1)S(=O)(=O)c1ccc(Cl)c(C(=O)Nc2ccc(N3CCOCC3)cc2)c1 | 10.8 | -2.0 | 3.8 | -0.1 | i | x
S=C(Nc1ccc(Br)cc1)Nc1ccc2c(c1)OCCO2 | 8.6 | 4.2 | 0.5 | 80.8* | i | 106.2*
CCOC(=O)c1c(NC(=O)C2CCCCC2)sc2c1CCN(CC)C2 | -2.7 | 1.7 | -1.9 | 58.4* | i | -8.7 | MPTP abs DR=15.3*;MPTP counter DR=>80
CC(=O)N(C)c1nc(N)n(-c2ccccc2)n1 | -7.2 | 0.7 | -1.4 | 107.0* | i | -3.3 | MPTP abs DR=>100;MPTP counter DR=>80
Cc1ccc(C)c(NC(=O)c2cc(-c3ccccc3O)n[nH]2)c1 | -3.1 | 4.7 | 8.9 | 0.5 | i | x
Cc1nc2ccc([N+](=O)[O-])cc2c(=O)n1Cc1cccc(Br)c1 | 45.8 | -10.8 | 3.4 | 0.9 | i | x
CCCCOc1ccc(-c2nc(-c3cccnc3)no2)cc1 | 19.9 | 2.3 | -3.4 | 64.1* | i | 1.4 | MPTP abs DR=13.5*;MPTP counter DR=14.1*
CC(C)CNC(=S)N1CCC(c2nc(-c3ccc(F)cc3)no2)CC1 | 28.4 | -6.5 | -5.0 | 95.3* | i | 94.2*
O=C(Nc1ccccc1)Nc1nnc(CSCc2ccccc2Cl)s1 | -2.4 | 30.3* | 24.8 | 89.7* | i | 92.4*
N/C(=N\OC(=O)/C=C/c1ccccc1Cl)c1cccnc1 | -6.1 | -3.8 | 0.1 | 2.4 | i | x
O=C(NNC(=O)c1ccc2ccccc2c1)c1cccc(Br)c1 | 0.8 | 0.6 | 3.9 | 0.2 | i | x
